Activity calls are given as the source filed them. The calls were made as follows: active = hit-call score of the fitted dose curve at least 0.9, where 1 is the maximum; inconclusive = response in the unintended direction; inactive = score below 0.9.

This note sets out measurements from PubChem BioAssay (EPA / NIEHS).

This experiment deals with rat Monoamine Oxidase, MAO-A, Central (MAOAC), gene 29253. Description: NVS_ENZ_rMAOAC: NovaScreen (NVS) Enzymatic Assay for rat Monoamine Oxidase, MAO-A, Central (MAOAC) (AID 2283243).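 Also: potency refers to inhibition seen as signal drop below DMSO baseline.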 The method, then:
NVS_ENZ_rMAOAC is a biochemical, single-readout assay that uses extracted gene-proteins from Rat brain in a tissue-based cell-free assay. Measurements were taken 1.5 hours after chemical dosing in a 96-well plate.NVS_ENZ_rMAOAC is one of one assay component(s) measured or calculated from the NVS_ENZ_rMAOAC assay. It is designed to make measurements of enzyme activity, a form of enzyme reporter, as detected with scintillation counting signals by Lysate-based radiodetection technology.Data from the assay component NVS_ENZ_rMAOAC was analyzed into 1 assay endpoint. This assay endpoint, NVS_ENZ_rMAOAC, was analyzed in the positive analysis fitting direction relative to DMSO as the negative control and baseline of activity. Using a type of enzyme reporter, loss-of-signal activity can be used to understand changes in the enzymatic activity as they relate to the gene Maoa. Furthermore, this assay endpoint can be referred to as a primary readout, because this assay has produced multiple assay endpoints where this one serves a enzymatic activity function. To generalize the intended target to other relatable targets, this assay endpoint is annotated to the oxidoreductase intended target family, where the subfamily is monoamine oxidase.
Binding assays used specific radioligands (tritiated, iodinated) with non-radioactive competitive displacement ligands in agonist or antagonist protocols (as indicated) and various reference compounds and inhibitors to titrate specific binding to receptors and transporters. Most enzyme assays (CYPs, kinases, phosphatases, proteases, HDACs) used recombinant protein and specific substrates (fluorescence mostly, some colorimetric and radioactive) and inhibitors, followed by a biochemical separation of substrate and product. All assays for the biochemical HTS were initially run in duplicate at a single concentration (10 uM for CYP450 assays and 25 uM for all others). […] Each assay was run with positive and negative controls, and concurrent controls on every plate. The follow-up (secondary) screen tested active chemical-pairs in concentration series, as well as a few additional assays not tested in the primary screen, some selected negative inactives, and several cases re-run in the concentration series for confirmatory purposes.
With `Cc1c2ccccc2c(C)c2c1ccc1ccccc12`, the call was inactive.
For `Nc1ccc(Oc2cccc(Oc3ccc(N)cc3)c2)cc1`, the AC50 was 22.7 µM (active).
In the case of `Cc1cc(C)c(O)c(C)c1`, the compound was classed as inactive.
Consider `Oc1ccc(Nc2ccccc2)cc1`, for which the AC50 was 17.7 µM (active).
Same read-out and setting: the same measure for `c1ccc2c(c1)[nH]c1ccccc12`: 16.7 µM (active).
Take `COC(=O)c1ccccc1C(=O)O`: the result was inactive.
Take `CNNCc1ccc(C(=O)NC(C)C)cc1`: the AC50 is 18 µM (active).
The same measure, in the same setting: in the case of `c1ccc(C(O[C@@H]2CCCN(CCc3ccc4c(c3)OCO4)C2)c2ccccc2)cc1` it was 20.5 µM (active); in that of `CCOc1ccc2c(c1)C(C)=CC(C)(C)N2`, 16.6 µM (active).
Turning to `CN1CN(C)CN(C)C1`, the result was inactive.
For the compound `Cc1cc(C)c(C=O)c(C)c1`, the AC50 is 19.9 µM (active).
Same read-out and setting: in the case of `N=C(N)c1ccc(OCCCCCOc2ccc(C(=N)N)cc2)cc1` it was 0.203 µM (active).
The same measure, in the same setting: in the case of `CCOC(=O)CC(CC(=O)OCC)(OC(C)=O)C(=O)OCC` it was 25 µM (active).
With `Clc1ccc2c(Cl)ccnc2c1`, the AC50 is 20.8 µM (active).
Turning to `CN(C)c1ccc(N=NS(=O)(=O)O)cc1`, the call was inactive.
For the compound `CC(=O)CCc1ccc(O)cc1`, the AC50 was 17.5 µM (active).
On the same count and under the same terms, the same measure for `CCCCCCCCCCCC[N+](C)(C)C`: 25 µM (active); for `Nc1cccc2c(N)cccc12`: 25 µM (active); for `CSc1ccc(O)cc1C`: 15.7 µM (active).
Still for that read-out and setting: in the case of `Nc1cccc(N)c1` it was 4.33 µM (active).
As to `C=Cc1cccc(C)c1`, the result was inactive.
In the case of `CCCCCCCCCCCCCC[N+](C)(C)C`, the AC50 is 31.1 µM (active).
As to `CCOc1ccc(NC(C)=O)cc1`, the AC50 was 21 µM (active).
Still for that read-out and setting: in the case of `O=c1c(O)c(-c2ccc(O)c(O)c2)oc2cc(O)cc(O)c12` it was 9.38 µM (active); in that of `O=C1OC2(c3ccccc31)c1cc(I)c(O)c(I)c1Oc1c2cc(I)c(O)c1I`, 0.828 µM (active).
Same read-out and setting: the same measure for `NC(=NCCCCCCN=C(N)/N=C(\N)Nc1ccc(Cl)cc1)/N=C(\N)Nc1ccc(Cl)cc1`: 20.5 µM (active).
As for `C=CC(=O)OCCN(CC)CC`, the outcome was inactive.
In the case of `CC(=O)Nc1ccc(N=Nc2cc(C)ccc2O)cc1`, the AC50 is 0.0709 µM (active).
Same read-out and setting: the same measure for `Cc1ccc(N)c([N+](=O)[O-])c1`: 8.62 µM (active); for `CCOc1ccc(NC(N)=O)cc1`: 16.6 µM (active).
For the compound `Nc1nc(N)c2nc(CNc3ccc(C(=O)N[C@@H](CCC(=O)O)C(=O)O)cc3)cnc2n1`, the AC50 is 0.889 µM (active).
`O=C1c2ccccc2C(=O)c2c(Cl)cccc21`: the AC50 is 3.72 µM (active).
For `Oc1ccc2c(c1)-c1ccccc1C2`, the AC50 was 0.743 µM (active).
On to `CCCCCCCCCC`, for which the call was inactive.
As for `c1ccc2c(c1)ccc1ncccc12`, the AC50 is 2.35 µM (active).
`CCCOc1sc(C(=O)N2CCC(c3cc(CN)ccc3F)CC2)c(C)c1Br`: the AC50 was 0.439 µM (active).
On the same count and under the same terms, in the case of `CCN(Cc1cccnc1)C(=O)c1cccc(Cl)c1[C@]1(C)C(=O)N(Cc2ccc(OC)cc2OC)c2ccc(Cl)cc21` it was 2.51 µM (active); in that of `CN(C)C(=O)Nc1ccc(Cl)c(Cl)c1`, 13.6 µM (active).
With `C#C[C@]1(O)CC[C@H]2[C@@H]3CCc4cc(O)ccc4[C@H]3CC[C@@]21C`, the call was inactive.
On the same count and under the same terms, the same measure for `Cc1ccc2sc3cccc(C)c3c2c1`: “inactive”.

For orientation: AC50 means the midpoint of the concentration-response curve, whichever way the signal moves.
